According to publication PMC4552634, “A New Set of Chemical Starting Points with Plasmodium falciparum Transmission-Blocking Potential for Antimalarial Drug Discovery” (PLoS ONE, 2015):
Like-named read-outs stand apart in the source and are kept apart here. In all, about 13,000 compounds went through this assay and about 3,200 (25%) showed an effect of 50% or more. The list shows a part of the results.

Test system: P. falciparum stage V gametocytes
Set-up: BacTiter-Glo ATP luminescence viability of purified stage V gametocytes in 384-well plates, per cent inhibition versus DMSO
Conditions: 48 h, 5 µM, inhibitor

Structure (SMILES)	% Inhibition (% Inhibition) [%]	% Inhibition [%]
CC(=O)OC[C@H]1O[C@@H](C#Cc2ccccc2)[C@H](OC(C)=O)[C@@H](OC(C)=O)[C@@H]1OC(C)=O [TCMDC-131801]	–	35.52
C=C(C)CSc1nc2c(c(=O)n1Cc1ccco1)C1(CCCCC1)Cc1ccccc1-2 [TCMDC-123895]	–	6.726
COc1cccc(-c2ccc(C(=O)NC3CCN(Cc4ccc(N(C)C)cc4)CC3)s2)c1 [TCMDC-134330]	–	105
CCN(CC)C(=O)c1cnc(-c2ccccc2)nc1Oc1cccc(Cl)c1 [TCMDC-124780]	–	14.15
CCCC(CNCc1cccc(SC(F)(F)F)c1)CNc1cc(=O)c2ccccc2[nH]1 (centres unmarked) [TCMDC-139431]	–	19.28
CN(C)CCOc1ccc2c(=O)cc(CCc3cccc(F)c3F)n(CC(=O)N(C)Cc3ccc(-c4ccc(C(F)(F)F)cc4)cc3)c2c1 [TCMDC-141375]	–	124.4
S=C(Nc1ccc2c(c1)OCCO2)NC1CCC(CN2CCC(c3c[nH]c4ccccc34)CC2)CC1 (centres unmarked) [TCMDC-140205]	-9.163	–
S=C(Nc1ccc2c(c1)OCCO2)NC1CCC(CN2CCC(c3c[nH]c4ccccc34)CC2)CC1 (centres unmarked) [TCMDC-140187]	28.79	–
Cc1noc(C)c1-c1ccc2c(Nc3ccccc3C(C)(C)C)c(C(=O)NCc3ccc(C(F)(F)F)cc3)cnc2c1.Cl [TCMDC-136348]	–	-20.49
COc1ccc2nc(C)cc(NN=Cc3cccc(Cl)c3)c2c1 [TCMDC-142077]	–	106.6
O=C(Nc1cccc(C(F)(F)F)c1)NC1CCN(c2ccnc3cc(Cl)ccc23)CC1 [TCMDC-133567]	–	-12.77
Cn1nccc1C(=O)NCCNCc1ccc(-c2ccc(-c3nc4cc(C(F)(F)F)ccc4[nH]3)cc2)cc1.O=C(O)C(F)(F)F [TCMDC-133013]	–	-32.96
O=C(c1csc(-c2cccnc2)n1)N1CCc2cc3nccc(N4CCN5CCC[C@H]5C4)c3cc21 [TCMDC-140044]	–	44.75
CC(C)(C(=O)Nc1ccc(C2CCC(NCC3CC3)CC2)c(Cl)c1)c1cccc(OC(F)F)c1 (centres unmarked) [TCMDC-134643]	–	32
CC(C)(c1ccccc1)c1ccc(O)c(CN2CCOCC2)c1 [TCMDC-124276]	–	-17.17
CCc1cn(C)c2c(N3CCCC3=O)cc(C(=O)N[C@@H](Cc3ccccc3)[C@H](O)CNCc3cccc(OC)c3)cc12 [TCMDC-135195]	–	21.06
COc1cc(CNC2Cc3ccccc3C2)ccc1Oc1ccc2nc[nH]c2c1 [TCMDC-133481]	–	-19.03
Cc1ccc(-n2c(Cc3cccc4ccccc34)nnc2SCCC#N)c(C)c1 [TCMDC-123560]	–	-0.8399
COc1cc2ncnc(Nc3ccc4nc(-c5ccccc5)[nH]c4c3)c2cc1OC [TCMDC-137191]	–	-26.1
CN(C)c1ccc(/C=C2\S/C(=N\c3ccccc3)N(c3ccccc3)C2=O)cc1[N+](=O)[O-] [TCMDC-124086]	–	-8.825
CC(=O)Nc1ccc(CN2CCC(CNC(=O)c3cc(-c4cccc(C(F)(F)F)c4)cs3)C2)cc1.O=C(O)C(F)(F)F (centres unmarked) [TCMDC-134456]	–	0.3319
Oc1ccc(CCNc2nc(NCCCOc3cc(CN4CCCCC4)ccc3F)nc(N3CCNCC3)n2)cc1 [TCMDC-134044]	–	66.8
COc1cc(SC)c(Br)cc1-c1nc2ccncc2[nH]1 [TCMDC-138164]	–	-13.77
NCC1CCCN1Cc1ccc(-c2cccc(-c3nc4ccc(F)cc4[nH]3)c2)cc1 (centres unmarked) [TCMDC-132998]	–	102.5

Structure (SMILES)	% Inhibition (% Inhibition) [%]	% Inhibition [%]
N#Cc1ccc2c(c1)CCN(CCCn1c(-c3ccc4ccccc4c3)nc3ccncc31)CC2 [TCMDC-135551]	–	19.09
CC(C)NCc1ccc(-c2cccc(NC(=O)c3ccc(C#N)cc3)c2)cc1 [TCMDC-132638]	–	83.96
Cc1ccc(Sc2ccc(NC(=O)CN3CCN(C(=O)c4ccco4)CC3)cc2)cc1C [TCMDC-124861]	–	2.666
OCCN1CCN(c2ccc(Nc3ccnc4cc5ccccc5cc34)cc2)CC1 [TCMDC-123915]	–	73.35
COc1ccc(-c2cnc3ccc(NCc4ccc(S(N)(=O)=O)cc4)nn23)cc1 [TCMDC-136687]	–	45.37
CC(=O)Nc1cccc(CNCc2ccc(-c3cnc(N4CCCC(c5ccccc5)C4)nc3)cc2)c1 (stereo not drawn) [TCMDC-133723]	–	-4.34
COc1ccc(CN2CCCC(OC(c3ccc(F)cc3)c3ccc(F)cc3)C2)c(O)c1 (centres unmarked) [TCMDC-136166]	–	23.2
Cc1ccc2c(=O)cc(CCc3cccc(F)c3F)n(CC(=O)N(Cc3ccc(-c4ccc(C(F)(F)F)cc4)cc3)C3CCN(C)CC3)c2n1 [TCMDC-141317]	–	107
CS(=O)(=O)NCCCNCc1ccc(-c2cccc(-c3nc4ccc(C(F)(F)F)cc4[nH]3)c2)cc1 [TCMDC-133087]	–	6.297
COc1cc(-n2cnc3cc(-c4ccc([N+](=O)[O-])cc4)sc3c2=O)ccc1OCCN1CCCC1 [TCMDC-138916]	–	104.9
CCc1cn2c3c(cc(C(=O)N[C@@H](Cc4cccc(Cl)c4)[C@H](O)CNC4CC4)cc13)N(C)S(=O)(=O)CC2 [TCMDC-135648]	–	29.4
COc1cc2nc(NCCn3nc(C)cc3C)nc(NCCc3ccccc3)c2cc1OC [TCMDC-135473]	–	52.48
NCCNS(=O)(=O)c1ccc(-c2ccnc3[nH]c(-c4ccncc4)cc23)cc1 [TCMDC-133364]	–	20.68
CC(C)[C@H](NC(=O)c1ccc(O)c(-c2ccc(Cl)c(Cl)c2)c1)C(=O)NCCN1CCOCC1 [TCMDC-140850]	–	-3.222
COC(=O)c1sccc1NC(=S)NC1CCC(CN2CCC(c3c[nH]c4ccccc34)CC2)CC1 (centres unmarked) [TCMDC-140184]	87.69	–
O=C(/C=C/c1ccccc1O)NCCCCCN1CCC(c2c[nH]c3ccccc23)CC1 [TCMDC-139697]	–	92.48
Cc1cc(-c2cccc(CNC3CCN(C)CC3)c2)ccc1S(=O)(=O)NCCc1ccccn1 [TCMDC-132381]	–	33.36
COc1ccc(CNCc2ccc(-c3ccc(-c4nc5cc(C(F)(F)F)ccc5[nH]4)cc3)cc2)cc1.O=C(O)C(F)(F)F [TCMDC-132724]	–	-6.92
O=C(/C=C/c1ccc(Cl)c(Cl)c1)NCCCCCN1CCCN(C(=O)Nc2ccc(Cl)c(Cl)c2)CC1 [TCMDC-135759]	–	-47.93
CCCCCCCN1C2CCC1CC(CCOc1ccnc3ccc(OC)cc13)C2 (stereo not drawn) [TCMDC-139275]	–	73.47
COC(=O)c1sccc1NC(=S)NC1CCC(CN2CCC(c3c[nH]c4ccccc34)CC2)CC1 (centres unmarked) [TCMDC-140202]	68.17	–
COc1cc(CCNc2nc(NCc3ccccc3-c3ccccc3)nc(N3CCC(N)CC3)n2)ccc1O [TCMDC-133443]	–	10.19
COc1ccc2nc(NC3=NC(c4ccccn4)(c4ccccn4)C(=O)N3C)[nH]c2c1 [TCMDC-139288]	–	10.34
Cc1cnc(NCC2CCCCC2)nc1NCC(=O)Nc1ccccc1 [TCMDC-134753]	–	-41.32

Structure (SMILES)	% Inhibition (% Inhibition) [%]	% Inhibition [%]
CCCOc1ccc(N2C(N)=NC(N)=NC2(C)C)cc1 [TCMDC-137702]	–	-17.71
CCOC(=O)C1=C(C)NC2=C(C(=O)CCC2)C1c1cn(Cc2ccc(Cl)cc2Cl)nc1-c1ccccc1 (centres unmarked) [TCMDC-125393]	–	-36.58
O=C(Nc1ccc(C(F)(F)F)cc1)c1ccc(S(=O)(=O)NCC2CCCN(CC3CCCCC3)C2)cc1 (centres unmarked) [TCMDC-133680]	–	-21.48
COC(=O)c1cccc(C#CCCOCCCCCCNC[C@H](O)c2cc(Cl)c(N)c(Cl)c2)c1 [TCMDC-138515]	–	25.12
N#Cc1ccc2[nH]cc(C(=O)CCCCCN(Cc3ccccc3)Cc3ccccc3)c2c1 [TCMDC-131257]	–	33.92
Cc1[nH]c2ccc(NS(C)(=O)=O)cc2c1C1CCN(CCC2CCN(C(=O)/C=C/c3ccc(Cl)c(Cl)c3)CC2)CC1 [TCMDC-140126]	–	-29.87
Cc1cc(F)ccc1[C@H]1C[C@H](N2CCOCC2)CCN1C(=O)N(C)[C@@H](C)c1cc(C(F)(F)F)cc(C(F)(F)F)c1 [TCMDC-138838]	–	17.17
COc1ccccc1Oc1c(N(C)S(=O)(=O)c2ccc(C(C)C)cc2)nc(C(F)(F)F)nc1N(C)S(=O)(=O)c1ccc(C(C)C)cc1 [TCMDC-132001]	–	61.81
O=C(NCC1CCCCC1)c1cc(=O)c2ccccc2o1 [TCMDC-123621]	–	8.117
Cc1cc(N[C@@H](CC(C)C)C(=O)NCCc2ccccc2)nc(NCCc2cccs2)n1 [TCMDC-134816]	–	67
Cn1cncc1C(=O)Nc1cccc(-c2csc(-c3nc4ccccc4[nH]3)c2)c1 [TCMDC-132396]	–	-5.264
Cc1cc(C2CCN(CCCCNC(=O)c3ccc(-c4ccc(C(F)(F)F)cc4)cc3)CC2)c(C)cc1OCC(N)=O [TCMDC-138800]	–	4.975
COc1ccc2nccc(N3CCC(SCCNCc4ccc5c(n4)NC(=O)CO5)C3)c2n1 (centres unmarked) [TCMDC-134206]	–	10.7
CCc1cn(CCOC)c2ccc(C(=O)N[C@@H](Cc3ccccc3)[C@H](O)CNC(C)(C)CCCC(C)C)cc12 [TCMDC-135259]	–	69.62
CC(C)Oc1cc2c(cc1NS(=O)(=O)c1ccc(-c3cccs3)cc1)CCN(C)CC2 [TCMDC-141486]	–	15.65
c1cc(-c2cc3ccc(C4=NCCN4)cc3[nH]2)ccc1C1=NCCN1 [TCMDC-137748]	–	20.42
NC1CCN(c2cnn(Cc3cccc(NC(=O)Nc4ccc(-c5ccccc5)cc4)c3)c(=O)c2Cl)CC1 [TCMDC-141930]	–	54.32
CCNc1cc(-c2cccc(OC)c2)nc(Nc2ccc(F)cc2)n1 [TCMDC-134014]	–	-12.85
c1ccc(-c2cc(NCCCCNc3cc(-c4ccccc4)nc4ccccc34)c3ccccc3n2)cc1 [TCMDC-137738]	–	98.03
CNC(=O)c1ccccc1Nc1nc(Nc2ccc(C(=O)O)cc2)ncc1Cl [TCMDC-133803]	–	-5.909
Cc1cccc(C)c1CNc1ccnc2cc(C#N)ccc12 [TCMDC-132170]	–	2.762
Cl.Oc1ccc(C2CNCCc3c2cc(O)c(OCc2ccccc2)c3Cl)cc1 (centres unmarked) [TCMDC-141979]	–	17.32
CN1CCCC1CCCOC(=O)c1ccc(N)cc1 (centres unmarked) [TCMDC-131643]	–	-5.047
